Compounds with a hit are over-represented: about 8.8% of the library has one in this group of screens.
KB-V1 MDR tox = kills drug-selected multidrug resistant KB-V1 cells; KB-V1 MDR cells viability, CellTiter-Glo, 72 h; Potency, µM (series often up to 46.1 µM), hits mostly cytotoxic; hit rate 3.4% among 400,000; AID 1347076; note: potency is the fitted concentration of half-maximal effect; nearly all actives have a fitted effect of over 60% in size
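KB-V1, DMEM (no phenol red) + 10% FBS; cpd pin-transferred, titration series; 72 h, 37 degrees C; CellTiter-Glo, luminescence. Data normalized, curve-fit.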
IL-1B inflam inh = inhibitors of inflammasome signaling (IL-1 beta secretion); THP-1 LPS/ATP IL-1B secretion, AlphaLISA, 16 h; hits give low values; activity change, % at 57.5 µM; hit rate 4.7% among 360,000; AID 743279; in the data active = activity change below about -50%; inconclusive = mostly about -30% to -49%
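Secreted IL-1B measured by AlphaLISA bead assay after 16 h compound exposure of THP-1 cells; compounds (final up to 57.5 uM) added 1 h before LPS (250 ng/mL) and ATP (1.25 mM) stimulation; lower signal means less secretion.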
HT1080 IDH1KD tx = kills HT-1080 cells with IDH1 knockdown. Potency, µM (doses to about 46.1 µM), without a hit: at the top dose activity, negative = toxicity, most hits filed as cytotoxic. hit rate 2% among 360,000. HT-1080 IDH1 knockdown viability, ATP luminescence, 48 h;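 note: potency is the fitted concentration of half-maximal effect; 0% = DMSO wells and -100% = cell-free medium wells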
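% activity derives from luminescence (CellTiter-Glo), normalised to DMSO and no-cell wells. HT-1080-IDH1KD cells, 750/well, had 48 h compound exposure at 37 °C.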
HT1080-NT tox = kills 2HG-producing HT-1080-NT fibrosarcoma cells; HT-1080-NT fibrosarcoma viability, CellTiter-Glo ATP luminescence, 48 h; Potency, µM (series often up to 46.1 µM), for the others: at the highest dose activity, negative = less viability, most hits filed as cytotoxic; hit rate 1.6% among 360,000; AID 686970;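 note: NT is the 2HG producing partner of a matched IDH1 knockdown line; potency is the fitted concentration of half-maximal effect; 0% = DMSO-treated cells and -100% = media-only wells without cells; nearly all actives have a fitted effect of over 55% in size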
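Viability of the 2HG-overproducing fibrosarcoma line after 48 hours of compound exposure at 37 degrees C was determined by luminescence with CellTiter-Glo, and concentration-effect curves were then fitted and categorized.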
KB-3-1 cytotox = KB-3-1 parental cell cytotoxicity; Potency, µM (doses to about 46.1 µM), hits mostly cytotoxic; KB-3-1 viability, CellTiter-Glo ATP luminescence, 72 h; hit rate 1.4% among 400,000; note: potency is the fitted concentration of half-maximal effect; nearly all actives have a fitted effect of over 60% in size
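Here the drug-naive KB-3-1 line serves as comparator for MDR sub-line selectivity; cells received compound titrations, 72 h at 37 °C, then CellTiter-Glo readout.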
An asterisk follows results filed as active; i = inactive; ? = inconclusive; . = no result shown; ! = repeats disagree. Unless noted, calls come from the whole dose curve; as a rule, active = well fitted curve in the direction sought with a large enough effect; inconclusive = small, poorly fitted or top-dose-only effect, or another doubt; inactive = no such curve, though single readings can be large; an effect the other way counts as inactive or inconclusive. Unless noted, % is set by controls: 0 for no effect and ±100 for the full control effect.

SMILES	KB-V1 MDR tox	IL-1B inflam inh	HT1080 IDH1KD tx	HT1080-NT tox	KB-3-1 cytotox
CCCCN(C)C(=O)c1ccc(Nc2nc(C(N)Cc3ccc(C(F)(F)F)cc3)cs2)nc1 (configuration not stated)	i	-29.8	16.4µM*	?	?
Cc1ccc2c(=O)cc(C(=O)Nc3sc4c(c3C(=O)NCc3cccnc3)CCCC4)oc2c1C	i	.	.	.	i
CCCCOCCCNC(=O)C[C@@H]1C[C@@]2(C(=O)OC)CCCCC=C2N(Cc2ccc(Cl)cc2Cl)C1=O	?	-58.5*	?	?	i
O=C(CSc1ccc2ccccc2c1)Nc1ccc(S(=O)(=O)Nc2nccs2)cc1	i	30.6	1.9%	10.2%	i
CCc1ccc(NC(=O)CSc2nc(NS(=O)(=O)c3ccccc3)cc(=O)[nH]2)cc1	i	-55.4*	?	?	i
Cc1ccc(Cn2c(=N)c(C(=O)NCC3CCCO3)cc3c(=O)n4cccc(C)c4nc32)cc1 (configuration not stated)	i	-55.2*	1.4%	-0.4%	i
CC(=O)c1ccc(NS(=O)(=O)c2ccc(-c3cnc(C4CC4)o3)cc2)cc1	?	58.6	-11.5%	-13.7%	i
Cc1cc(C)c2oc(=O)cc(CN3CCCCC3)c2c1	i	-9.4	-0.7%	-1.8%	i
COC(=O)CN(C#N)c1nc(NCc2ccccc2)nc(OC)n1	i	-66.7*	2.6%	3.7%	i
CCCCn1c(SCC(=O)Nc2ccccc2C(F)(F)F)nc2ccsc2c1=O	2.59µM*	10.1	3.5%	-0.6%	i
CCNc1nc(-c2sc(NC(=O)C(C)(C)C)nc2C)c(-n2cc(-c3ccccc3)nn2)s1	18.4µM*	-76.5*	?	?	?
O=C(CSc1n[nH]c(-c2ccc(Cl)cc2Cl)n1)Nc1ccccn1	16.4µM*	25.5	4.7%	2.1%	i
O=C(O)C1C(C(=O)Nc2ccc(Cl)cc2)C2C=CC1C21CC1 (configuration not stated)	20.6µM*	10.5	2.4%	7.5%	i
CCN(C(=O)CSc1nc2nc(C)cc(C)n2n1)c1cccc(C)c1	23.1µM*	-14.0	-3.0%	2.1%	i
COc1ccccc1-c1cc(C(F)(F)F)nc(S(=O)(=O)CCCC(=O)NCc2ccc(F)cc2)n1	i	-99.6*	16.4µM*	9.2µM*	?
Nc1c(C(=O)NCC2CCCO2)sc2nc3c(c(-c4ccco4)c12)CC/C3=C\c1ccco1 (configuration not stated)	i	-3.7	0.2%	-1.9%	i
CCOC(=O)c1c(-c2ccc(C)s2)csc1NC(=O)c1cccs1	i	1.6	4.5%	-0.2%	i
CCCOc1ccc(NC(=O)CC2C(=O)N(CC)C(=S)N2Cc2cccs2)cc1 (configuration not stated)	14.6µM*	-4.0	20µM*	?	?
N#Cc1c(NCCN)nc(-c2ccccc2)c2c1CCCC2	?	-55.1*	?	?	?
COc1cc(C(=O)NCCCNc2ccc([N+](=O)[O-])cc2)cc(OC)c1OC	20.6µM*	-8.0	10.5%	9.3%	i
CC(C)CCN1CCNC(=O)C1CC(=O)N(C)CCCN1CCOCC1 (configuration not stated)	i	0.0	1.2%	6.3%	i
Cc1c(C(=O)N2CCCCC2)c(S(=O)(=O)Nc2ccc(F)cc2F)c(C)n1C	i	-14.4	-0.3%	4.1%	i
CCCC1=Nc2cc(C(=O)NCCCOCC)ccc2Sc2ccccc21	1.03µM*	30.9	0.731µM*	1.64µM*	0.517µM*
CCOC(=O)c1ccc(NC(=O)N2CCOc3ccccc32)cc1	i	.	.	.	i
CC(C)CCNC(=O)c1ccccc1SCC(=O)NC1CCCCCCC1	5.8µM*	-3.7	-5.4%	1.8%	i
SMILES	KB-V1 MDR tox	IL-1B inflam inh	HT1080 IDH1KD tx	HT1080-NT tox	KB-3-1 cytotox
COc1cc(/C=C2\C=Cc3ccccc32)ccc1N(C)C	i	.	.	.	i
CC(C)(CNC(=O)/C=C/c1ccc(F)cc1)CNC(=O)/C=C/c1ccc(F)cc1	?	-87.6*	?	?	i
CCN(CC)CCCN(Cc1cc2ccc(C)c(C)c2[nH]c1=O)C(=O)NC1CCCCC1	i	-51.6*	-109.7%	-89.9%	i
Fc1cccc(Cl)c1Cn1nnc2c(NCc3ccncc3)ncnc21	i	18.0	?	?	?
C[C@]12c3[nH]c4cc(-c5ccco5)ccc4c3CCN1C(=O)[C@@H](CC(=O)NCc1ccco1)C[C@@H]2C(=O)N1CCCCC1	?	?	-26.8%	-23.4%	?
CCCCCCOc1ccc(NC(=O)CC2C(=O)N(CC)C(=S)N2Cc2ccco2)cc1 (configuration not stated)	i	-100.8*	?	-22.9%	?
COc1ccc(NC(=O)CSc2nc(C)cc(C)c2C(=O)Nc2cccc(C)c2)cc1	i	.	.	.	i
O=C1C(Cl)=C(NCc2cccnc2)C(=O)c2ccccc21	?	-101.2*	?	18.4µM*	?
O=c1cc(-c2ccc(O)cc2)oc2c1ccc1ccccc12	i	-59.2*	0.1%	1.4%	i
O=C(CSc1ccc(Cl)cc1)Nc1ccc(-c2nc3ccccc3[nH]2)cc1	i	-11.3	?	?	i
CC1(C(=O)NCc2ccccc2Br)CCN1Cc1ccc2ccccc2c1 (configuration not stated)	i	-7.4	?	-22.4%	i
CCOC(=O)C1(Cc2cccc(OC)c2)CCN(CC=C(C)C)CC1	?	-13.2	7.1%	-2.2%	i
CC1=NN(C(=O)c2cccc(Cn3nc(C)c([N+](=O)[O-])c3C)c2)C(O)(C(F)(F)F)C1 (configuration not stated)	?	15.1	5.01µM*	7.94µM*	i
CCCCCCN1C[C@H](O)[C@@H](n2cc(C3CC3)nn2)C[C@@H]1c1ccccc1	i	23.2	-1.3%	2.1%	i
Fc1ccccc1NC(=S)Nc1cccc2cnccc12	23.1µM*	0.6	-8.5%	-24.5%	?
CCn1c(SCc2cc(=O)[nH]c3ccccc23)nc2c1c(=O)n(C)c(=O)n2C	16.4µM*	9.2	-0.4%	0.6%	i
Cc1cc(C)cc(OCC(=O)Nc2ccc(S(=O)(=O)Nc3onc(C)c3C)cc2)c1	i	.	.	.	i

Screening results as filed in PubChem BioAssay.
